Assay results from PubChem BioAssay.
Measured potencies and affinities stand elsewhere. Inconclusive results are not listed. Calls of active or inactive are those of the source. Unless noted, the rule behind the calls is not given here.

experiment: inhibitors of CMV-promoter luciferase reporter, dose response, counter-screen for Pax8 inhibitor project, cell-based, HEK293, luminescence, dry powder (AID 743020;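 active = signal-lowering compounds whose fitted half-maximal concentration is at or below twice the top tested dose in every run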;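 note: HEK293 cells stably expressing the CMV luciferase reporter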); details: SteadyGlo luminescence, 24 h; series mostly up to 35 µM

**Q.** Which outcome does the source give for `C[C@H](CO)N1C[C@H](C)[C@H](CN(C)S(=O)(=O)c2cccc(F)c2)OCc2ccccc2-c2c(n(C)c3ccccc23)C1=O` here?
**A.** Its outcome is “inactive”.

**Q.** With `C=CC(=O)N1C/C(=C/c2ccc(Cl)cc2)C(=O)/C(=C\c2ccc(Cl)cc2)C1` as the compound, how does the outcome read?
**A.** Its outcome is “inactive”.

**Q.** Which outcome does the source give for `O=C(Nc1cccc(F)c1)N1CCCCN2[C@@H](CO)[C@H](c3ccc(C#Cc4ccccc4)cc3)[C@@H]2C1` here?
**A.** Its outcome is “inactive”.

**Q.** For `O=C(Nc1cccc(Cl)c1)Nc1csc([N+](=O)[O-])c1`, which outcome is on record?
**A.** The outcome was “inactive”.

**Q.** With `O=C(Nc1ccc(F)cc1)c1nc(S(=O)(=O)Cc2ccccc2)ncc1Cl` as the compound, how does the outcome read?
**A.** Its outcome is “inactive”.

**Q.** For `C=C1C(=O)[C@]23C[C@H]1CC[C@H]2[C@]1(C)[C@@H](OC(C)=O)CC[C@@](C)(C(=O)OC)[C@H]1C[C@@H]3OC(C)=O`, which outcome is on record?
**A.** Its outcome is “inactive”.

**Q.** Which outcome does the source give for `C=C1C2(C(=O)Nc3ccc(SC(F)F)cc3)CCC(C2)C1(C)C` (centres undefined) here?
**A.** The outcome was “inactive”.

**Q.** With `CCC(=O)Oc1ccc2c(C)cc(=O)oc2c1C(=O)c1ccccc1` as the compound, how does the outcome read?
**A.** Its outcome is “inactive”.

**Q.** Which outcome does the source give for `O=C(CCc1ccc(S(=O)(=O)NCc2ccccc2)cc1)NCc1ccco1` here?
**A.** Its outcome is “inactive”.

**Q.** With `CCCCNC(=O)C(Sc1ccccc1)c1ccccc1` (centres undefined) as the compound, how does the outcome read?
**A.** The outcome was “inactive”.

**Q.** For `C=C1C(=O)O[C@@H]2[C@H]1CC[C@H](C)[C@]1(O)CCC(=O)[C@@]21C`, which outcome is on record?
**A.** The outcome was “inactive”.

**Q.** With `CCc1ccc2[nH]c3nc(N/N=C/c4ccc(O)cc4O)nnc3c2c1` as the compound, how does the outcome read?
**A.** The outcome was “inactive”.

**Q.** For `O=C(Nc1cccc(Br)c1)c1ccc2c(c1)SC1=NS(=O)(=O)CCN12`, which outcome is on record?
**A.** The outcome was “inactive”.

**Q.** For `Cc1cccc(NCc2ccc(O)c3ncccc23)c1C`, which outcome is on record?
**A.** Its outcome is “inactive”.

**Q.** With `Cc1cccc(NC(=O)CC23CC4CC(C2)CC(n2nnc(C)n2)(C4)C3)c1` as the compound, how does the outcome read?
**A.** Its outcome is “inactive”.

**Q.** With `COC(=O)[C@@]12C[C@@H](CC(=O)N3CCN(C(=O)c4ccco4)CC3)C(=O)N(Cc3ccco3)C1=CCC(C)(C)C2` as the compound, how does the outcome read?
**A.** Its outcome is “inactive”.

**Q.** With `CC(C)OCCCNC(=O)c1cccc(NC(=O)c2ccccc2)c1` as the compound, how does the outcome read?
**A.** Its outcome is “inactive”.

**Q.** Which outcome does the source give for `COc1cc(Cl)c(NC2=CC(=O)C(=O)c3ccccc32)c(OC)c1` here?
**A.** The outcome was “inactive”.

**Q.** Which outcome does the source give for `CCN(CC(=O)Nc1c(F)cccc1F)C(=O)c1cc(S(=O)(=O)N(CC)CC)ccc1N1CCCCC1` here?
**A.** The outcome was “inactive”.

**Q.** For `O=C1c2c(O)ccc(O)c2C(=O)c2c(NCCNCCO)ccc(NCCNCCO)c21`, which outcome is on record?
**A.** The outcome was “inactive”.

**Q.** With `O=C(N/N=C/c1ccc(O)cc1)c1[nH]c2ccc(Br)cc2c1-c1ccccc1` as the compound, how does the outcome read?
**A.** The outcome was “inactive”.

**Q.** With `O=C(N/N=C/c1ccc(Cl)c([N+](=O)[O-])c1)c1cc(-c2ccc3c4c(cccc24)CC3)n[nH]1` as the compound, how does the outcome read?
**A.** The outcome was “inactive”.

**Q.** With `O=C(NC1CCCCC1)C(c1cccs1)N(C(=O)Cc1c[nH]c2ccccc12)c1ccc(F)cc1` (centres undefined) as the compound, how does the outcome read?
**A.** The outcome was “inactive”.

**Q.** For `CCN(CC)CC(C)(C)C(=O)/C=C/c1ccc(/C=C/C(=O)C(C)(C)CN(CC)CC)cc1`, which outcome is on record?
**A.** Its outcome is “inactive”.

experiment: non-specific cell cytotoxicity, dose response, cytotoxicity control for PAX8 inhibitor project, plate reader, dry powder samples (AID 743021); details: cell line, non-specific cytotoxicity counter-screen; series mostly up to 35 µM

**Q.** Which outcome does the source give for `COc1ccccc1N1CCN(Cc2cc(Br)c(O)c3ncccc23)CC1` here?
**A.** The outcome was “inactive”.

**Q.** With `Cc1ccc2c(c1C)-c1c(ccc(C)c1C)C(=O)C2=O` as the compound, how does the outcome read?
**A.** Its outcome is “inactive”.

**Q.** Which outcome does the source give for `CCOC(=O)Nc1ccc2c(c1)N(C(=O)CCCl)c1ccccc1[S@]2=O` here?
**A.** The outcome was “inactive”.

**Q.** Which outcome does the source give for `Cc1ccc(S(=O)(=O)N2CCCCC2)cc1NC(=O)Cc1c[nH]c2ccccc12` here?
**A.** Its outcome is “inactive”.

**Q.** For `Cc1noc(/C=C/c2ccco2)c1S(=O)(=O)N1CCC(C(=O)NC(C)c2ccccc2)CC1` (centres undefined), which outcome is on record?
**A.** The outcome was “inactive”.

**Q.** For `Cc1ccc(S(=O)(=O)CCC(=O)c2ccc(O)cc2O)cc1`, which outcome is on record?
**A.** The outcome was “inactive”.

**Q.** For `COc1ccc(S(=O)(=O)Nc2ccc3c(c2)C(=O)N([C@H](C)CO)C[C@H](C)[C@@H](CN(C)S(=O)(=O)c2ccc(C)cc2)OCCCC[C@H](C)O3)cc1`, which outcome is on record?
**A.** The outcome was “inactive”.

**Q.** Which outcome does the source give for `CCCN(CCC)Cc1c(C(=O)N/N=C/C(C)=C\c2ccco2)nnn1-c1nonc1N` here?
**A.** The outcome was “inactive”.

**Q.** For `O=C(c1nnsc1S(=O)(=O)c1ccc(Cl)cc1)N1CCOCC1`, which outcome is on record?
**A.** Its outcome is “inactive”.

**Q.** For `O=C(Nc1ccc([N+](=O)[O-])cn1)c1cc(-c2cccc(Br)c2)nc2ccccc12`, which outcome is on record?
**A.** The outcome was “inactive”.

**Q.** With `CN(C)N=Nc1nc[nH]c1C(N)=O` as the compound, how does the outcome read?
**A.** Its outcome is “inactive”.

**Q.** Which outcome does the source give for `COc1ccc(-c2cc(-c3ccccc3)c(C#N)c(S(C)(=O)=O)n2)cc1` here?
**A.** Its outcome is “inactive”.

**Q.** For `Nc1ncnc2c(C3OC(CO)C(O)C3O)scc12` (centres undefined), which outcome is on record?
**A.** The outcome was “inactive”.

**Q.** With `COc1cccc(/C=N/NC(=O)c2ccc(N3CCCC3=O)cc2)c1` as the compound, how does the outcome read?
**A.** Its outcome is “inactive”.

**Q.** With `CN(C)CCOc1ccc2c(c1)C(=O)C(=Cc1ncc([N+](=O)[O-])n1C)C2` as the compound, how does the outcome read?
**A.** Its outcome is “inactive”.

**Q.** Which outcome does the source give for `COc1ccc(C(=O)N/N=C/c2ccc(OC)c(CN3CCN(c4ccc(F)cc4)CC3)c2)cc1` here?
**A.** Its outcome is “inactive”.

**Q.** Which outcome does the source give for `C[C@H](CO)N1C[C@H](C)[C@H](CN(C)S(=O)(=O)c2cccc(F)c2)OCc2ccccc2-c2c(n(C)c3ccccc23)C1=O` here?
**A.** The outcome was “inactive”.

**Q.** For `C=CC(=O)N1C/C(=C/c2ccc(Cl)cc2)C(=O)/C(=C\c2ccc(Cl)cc2)C1`, which outcome is on record?
**A.** The outcome was “inactive”.

**Q.** With `O=C(Nc1cccc(F)c1)N1CCCCN2[C@@H](CO)[C@H](c3ccc(C#Cc4ccccc4)cc3)[C@@H]2C1` as the compound, how does the outcome read?
**A.** The outcome was “inactive”.

**Q.** With `O=C(Nc1cccc(Cl)c1)Nc1csc([N+](=O)[O-])c1` as the compound, how does the outcome read?
**A.** Its outcome is “inactive”.

**Q.** Which outcome does the source give for `O=C(Nc1ccc(F)cc1)c1nc(S(=O)(=O)Cc2ccccc2)ncc1Cl` here?
**A.** The outcome was “inactive”.

**Q.** For `C=C1C(=O)[C@]23C[C@H]1CC[C@H]2[C@]1(C)[C@@H](OC(C)=O)CC[C@@](C)(C(=O)OC)[C@H]1C[C@@H]3OC(C)=O`, which activity change, negative = cytotoxicity is on record?
**A.** The activity change, negative = cytotoxicity was -15.7% [at 8 µM] (inactive).

**Q.** With `C=C1C2(C(=O)Nc3ccc(SC(F)F)cc3)CCC(C2)C1(C)C` (centres undefined) as the compound, how does the outcome read?
**A.** Its outcome is “inactive”.

**Q.** For `CCC(=O)Oc1ccc2c(C)cc(=O)oc2c1C(=O)c1ccccc1`, which outcome is on record?
**A.** The outcome was “inactive”.

**Q.** With `O=C(CCc1ccc(S(=O)(=O)NCc2ccccc2)cc1)NCc1ccco1` as the compound, how does the outcome read?
**A.** Its outcome is “inactive”.

**Q.** With `CCCCNC(=O)C(Sc1ccccc1)c1ccccc1` (centres undefined) as the compound, how does the outcome read?
**A.** Its outcome is “inactive”.

**Q.** Which outcome does the source give for `C=C1C(=O)O[C@@H]2[C@H]1CC[C@H](C)[C@]1(O)CCC(=O)[C@@]21C` here?
**A.** The outcome was “inactive”.

**Q.** Which outcome does the source give for `CCc1ccc2[nH]c3nc(N/N=C/c4ccc(O)cc4O)nnc3c2c1` here?
**A.** The outcome was “inactive”.

**Q.** For `O=C(Nc1cccc(Br)c1)c1ccc2c(c1)SC1=NS(=O)(=O)CCN12`, which outcome is on record?
**A.** The outcome was “inactive”.

**Q.** Which outcome does the source give for `Cc1cccc(NCc2ccc(O)c3ncccc23)c1C` here?
**A.** The outcome was “inactive”.

**Q.** For `Cc1cccc(NC(=O)CC23CC4CC(C2)CC(n2nnc(C)n2)(C4)C3)c1`, which outcome is on record?
**A.** The outcome was “inactive”.

**Q.** For `COC(=O)[C@@]12C[C@@H](CC(=O)N3CCN(C(=O)c4ccco4)CC3)C(=O)N(Cc3ccco3)C1=CCC(C)(C)C2`, which outcome is on record?
**A.** Its outcome is “inactive”.

**Q.** For `CC(C)OCCCNC(=O)c1cccc(NC(=O)c2ccccc2)c1`, which outcome is on record?
**A.** Its outcome is “inactive”.

**Q.** For `COc1cc(Cl)c(NC2=CC(=O)C(=O)c3ccccc32)c(OC)c1`, which outcome is on record?
**A.** The outcome was “inactive”.

**Q.** Which outcome does the source give for `CCN(CC(=O)Nc1c(F)cccc1F)C(=O)c1cc(S(=O)(=O)N(CC)CC)ccc1N1CCCCC1` here?
**A.** The outcome was “inactive”.

**Q.** Which outcome does the source give for `O=C1c2c(O)ccc(O)c2C(=O)c2c(NCCNCCO)ccc(NCCNCCO)c21` here?
**A.** Its outcome is “inactive”.

**Q.** For `O=C(N/N=C/c1ccc(O)cc1)c1[nH]c2ccc(Br)cc2c1-c1ccccc1`, which outcome is on record?
**A.** The outcome was “inactive”.

**Q.** Which outcome does the source give for `O=C(N/N=C/c1ccc(Cl)c([N+](=O)[O-])c1)c1cc(-c2ccc3c4c(cccc24)CC3)n[nH]1` here?
**A.** The outcome was “inactive”.

**Q.** With `O=C(NC1CCCCC1)C(c1cccs1)N(C(=O)Cc1c[nH]c2ccccc12)c1ccc(F)cc1` (centres undefined) as the compound, how does the outcome read?
**A.** The outcome was “inactive”.

**Q.** Which outcome does the source give for `CCN(CC)CC(C)(C)C(=O)/C=C/c1ccc(/C=C/C(=O)C(C)(C)CN(CC)CC)cc1` here?
**A.** The outcome was “inactive”.
